Results as given in article PMC4552634, “A New Set of Chemical Starting Points with Plasmodium falciparum Transmission-Blocking Potential for Antimalarial Drug Discovery” (PLoS ONE, 2015).
About 3,200 (25%) of roughly 13,000 compounds showed an effect of 50% or more. This is one part of the list.

tested on: P. falciparum stage V gametocytes; parameters: BacTiter-Glo ATP luminescence viability of purified stage V gametocytes in 384-well plates, per cent inhibition versus DMSO; conditions: 48 h, 5 µM; inhibitor

SMILES	% Inhibition
Cc1cccc(Nc2nc3nonc3nc2Nc2cccc(Cl)c2Cl)c1C [TCMDC-125806]	15.39%
COc1cccc(C2(C)CCN(CCCCNC(=O)c3ccc(NC(=O)c4ccc(Cl)cc4)cc3)CC2)c1 [TCMDC-138368]	-18.96%
O=C(NCc1cccc(F)c1)Nc1cccc(-c2ccc(-c3nc4ccc(F)cc4[nH]3)cc2)c1 [TCMDC-133293]	6.951%
O=C(Nc1cccc(-c2nn3ccccc3c2-c2ccnc(Nc3ccc(C(=O)N4CCOCC4)cc3)n2)c1)c1c(F)cccc1F [TCMDC-135910]	-23.59%
CCc1ccc(CNCC(CCNc2cc(=O)c3ccccc3[nH]2)NCc2cc(Br)cc(Br)c2)o1 (stereo not drawn) [TCMDC-140346]	67.8%
COc1ccccc1N1CCN(C(C(=O)NCc2ccc(C)cc2)c2ccc(C)cc2)CC1 (stereo not drawn) [TCMDC-135501]	-5.21%
CCCCCCOc1ccc(C(=O)NCCC2CCN(CCCCCNC(=O)C=Cc3ccc(Cl)c(Cl)c3)CC2)cc1 [TCMDC-139569]	13.58%
COc1cc(Br)ccc1N1CCN(CCCCNC(=O)c2ccc(NC(=O)c3ccc(Cl)cc3)cc2)CC1 [TCMDC-138257]	6.971%
CC[C@H]1CN(Cc2ccccc2Br)CC[C@H]1CCCc1ccnc2ccc(O)cc12 [TCMDC-140335]	-7.327%
OC(CNc1ccnc(Nc2ccc(Cl)cc2)n1)c1cccc(C(F)(F)F)c1 (stereo not drawn) [TCMDC-136587]	30.58%
Cc1cc(NC2CCCC2)nc(Nc2ccc(F)cc2)n1 [TCMDC-133472]	46.74%
CC(C)C(=O)NC(c1cccs1)c1cc(Cl)c2cccnc2c1O (stereo not drawn) [TCMDC-123636]	43.04%
CCCc1cc(Cc2cnc(N)nc2N)cc2c1OC(C)(C)C2 [TCMDC-138049]	-0.08597%
Clc1ccc(Nc2nc(-c3ccccn3)cs2)nc1 [TCMDC-123885]	114%
Cc1ccc2c(NN=CC=Cc3ccccc3)cc(C)nc2c1 [TCMDC-142075]	-22.28%
O=C(Nc1cccc(-c2csc(-c3nc4ccccc4[nH]3)c2)c1)c1ccoc1 [TCMDC-132404]	1.607%
CN(C(=O)Cc1ccc(Cl)c(Cl)c1)C1CCN(CCCCCNC(=O)/C=C/c2ccc(Cl)c(Cl)c2)CC1 [TCMDC-139986]	-22.66%
CCN(CC)CCNc1cc(C)nc(/N=C(\N)Nc2ccc(Cl)cc2)n1 [TCMDC-137477]	81.2%
COc1ccc2nc(C)cc(NN=Cc3ccccc3)c2c1 [TCMDC-123830]	2.081%
COc1ccc2nc3cc(Cl)ccc3c(Nc3ccc(C(=O)O)cc3)c2c1.Cl [TCMDC-138029]	43.24%
Cc1onc(-c2ccccc2Cl)c1C(=O)Nc1cc(Cl)c(Cl)cc1Cl [TCMDC-123514]	9.365%
C=CCC1OC(=O)c2cc(OC)cc(OC)c21 (stereo not drawn) [TCMDC-138677]	106%
CCCc1cc(NC2CCN(C)CC2)nc(Nc2ccc(C)cc2)n1 [TCMDC-134003]	32.47%

SMILES	% Inhibition
CNC(=O)COc1ccc(Nc2nnc(-c3ccc(C)c(S(=O)(=O)NCC4CCCO4)c3)c3ccccc23)cc1 (stereo not drawn) [TCMDC-125616]	3.105%
CC(C)CNCc1cccc(-c2cccc(CN(C(=O)c3cccs3)C3CCN(Cc4ccccc4)CC3)c2)c1 [TCMDC-140565]	96.32%
O=[N+]([O-])c1ccc2c(c1)c1ccccc1n2Cc1ccccc1O [TCMDC-124344]	66.38%
CN(C)CCN1CCN(Cc2ccc(-c3cccc(-c4nc5ccccc5[nH]4)c3)cc2)CC1 [TCMDC-133795]	73.83%
COc1ccc2nccc([C@@H](O)CN3CCC(NC(=O)[C@@H]4Cc5ccccc5CN4C(=O)OC(C)(C)C)CC3)c2c1 [TCMDC-141035]	29.65%
Nc1ccc(-c2ccc(NC(=O)Nc3cc(C(F)(F)F)ccc3F)cc2)cn1 [TCMDC-133410]	11.7%
C=CCOC(=O)N1CCC(CNCc2ccc(-c3ccc(-c4nc5ccccc5[nH]4)s3)cc2)C1.O=C(O)C(F)(F)F (stereo not drawn) [TCMDC-133037]	-14.35%
CCCc1cc(C(=O)N[C@@H](Cc2ccccc2)[C@H](O)CNC(C)(C)c2cccc(OC)c2)c(F)c(N2CCCC2=O)c1 [TCMDC-135396]	48.39%
Cc1ccccc1OCCCc1c(C)nc(N)nc1N [TCMDC-138070]	-46.3%
O=S(=O)(Nc1ccc(CCN2CCC(N3CCCCC3)CC2)cc1)c1cccc2cccnc12 [TCMDC-134081]	43.01%
O=C(Nc1ccc2c(c1)OCO2)c1cc(-c2cccnc2)nc2ccc(Cl)cc12 [TCMDC-125213]	-64.78%
O=C(Nc1ccc(OC2CCN(Cc3ccsc3)C2)c(Cl)c1)c1cccs1 (stereo not drawn) [TCMDC-133948]	17.98%
CCN(CCCN1CCCCC1)c1cc(C)nc(Nc2ccc3c(c2)CCC3)n1 [TCMDC-132443]	-21.7%
C=CCc1cc(SC)ccc1Oc1ccc(N)cc1 [TCMDC-137690]	-96.62%
CCC(=O)N1CCc2cc(Br)cc(S(=O)(=O)N3CC(C)CC(C)C3)c21 (stereo not drawn) [TCMDC-123873]	-4.792%
O=C(Nc1ccccc1O)c1ccc(Oc2cccc(C(=O)Nc3ccccc3O)c2)cc1 [TCMDC-125220]	-89.02%
O=C(NCCCN1CCOCC1)c1csc(Nc2ccc(Cl)c(Cl)c2)n1 [TCMDC-123719]	-63.94%
Cc1cc(C2NC(=O)c3ccccc3N2)c(C)n1-c1ccc2c(c1)OCO2 (stereo not drawn) [TCMDC-125051]	5.355%
O=C(NCc1cccs1)[C@H](Cc1ccccc1)Nc1ccnc(NCCc2ccc(F)cc2)n1 [TCMDC-134825]	42.49%
CC(=O)c1ccc(-c2ccc(C(=O)NCCCCN3CCC(c4ccc5c(c4O)CCCC5)CC3)cc2)cc1 [TCMDC-138653]	60.63%
Cn1nccc1C(=O)NCCNCc1ccc(-c2ccc(-c3nc4cc(C(F)(F)F)ccc4[nH]3)cc2)cc1.O=C(O)C(F)(F)F [TCMDC-133013]	-32.96%
COc1cc(C(=O)NC2CCC(CN3CCC(c4c[nH]c5ccccc45)CC3)CC2)cc(Cl)n1 (stereo not drawn) [TCMDC-139937]	89.84%
